This note sets out measurements from PubChem BioAssay (EPA / NIEHS).

Results filed as inconclusive are left out. The source made the active and inactive calls. How the source made its calls, unless noted: active means hit-call score of the fitted dose curve at least 0.9, where 1 is the maximum; inactive means score below 0.9.

Assay [1] in a line: ATG_PPRE_CIS: Attagene CIS-FACTORIAL HepG2 Assay for human Peroxisome Proliferator-activated Response Element (PPRE) (AID 2282958). The conditions noted are these: HepG2 PPRE cis-element reporter, Attagene transcription factor profiling; actives raise or lower the signal. Summed up:
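Transcript-level reporter induction in transfected HepG2 cells after 24 h chemical exposure, quantified by fluorescence from RT-PCR products separated by capillary electrophoresis.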

Assay [2] is described as follows: ATG_RORE_CIS: Attagene CIS-FACTORIAL HepG2 Assay for human RAR-related Orphan Receptor Element (RORE) (AID 2282959). The conditions noted are these: HepG2 Attagene cis-factorial RORE reporter, mRNA; actives raise or lower the signal. An outline of the steps: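 Multiplexed reporter assay measuring mRNA induction from a cis promoter element in transiently transfected HepG2 cells after 24 h treatment. Detection via RT-PCR and capillary electrophoresis fluorescence; DMSO serves as baseline.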

A short description of assay [3]: ATG_Sox_CIS: Attagene CIS-FACTORIAL HepG2 Assay for human SRY-box transcription factor (SOX) (AID 2282960). Conditions: HepG2 Attagene cis-factorial SOX reporter, mRNA; actives raise or lower the signal. An outline of the steps:
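Cells were transfected with reporter constructs under cis-regulatory promoters, then exposed to chemicals for 24 h. Reporter transcripts were quantified by fluorescence after RT-PCR and capillary electrophoresis; activity was fitted in both directions against DMSO.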

Assay [4] has as its target Transcription factor Sp1 (Homo sapiens) (UniProt P08047). Description: ATG_Sp1_CIS: Attagene CIS-FACTORIAL HepG2 Assay for human Specificity Protein 1 (Sp1) (AID 2282961). Conditions: HepG2 Sp1 cis-reporter transcription, actives raise or lower the signal. Summed up: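 Measures mRNA induction of an Sp1-linked reporter in HepG2 cells 24 h post-dosing. Multiplexed reporters read by RT-PCR and capillary electrophoresis; DMSO serves as negative control and baseline.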

Assay [5] in a line: ATG_SREBP_CIS: Attagene CIS-FACTORIAL HepG2 Assay for human Sterol Regulatory Element Binding (SREBP) (AID 2282962). Conditions: HepG2 Attagene cis-factorial SREBP reporter, mRNA; actives raise or lower the signal. An outline of the steps:
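Twenty-four hours after chemical dosing of transfected HepG2 cultures, reporter RNA was converted to cDNA, amplified, end-labelled with 6-FAM and resolved by capillary electrophoresis. Responses were fitted relative to DMSO.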

Assay [6] concerns the target Signal transducer and activator of transcription 3 (Homo sapiens) (UniProt P40763). Description: ATG_STAT3_CIS: Attagene CIS-FACTORIAL HepG2 Assay for human Signal Transducer and Activator of Transcription 3 (STAT3) (AID 2282963). The conditions noted are these: HepG2, Attagene cis-factorial STAT3 reporter transcription; actives raise or lower the signal. An outline of the steps: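 Values derive from bidirectional fits relative to DMSO of reporter mRNA levels, measured by RT-PCR with capillary electrophoresis, in HepG2 cells carrying transiently transfected cis-regulated reporter units and exposed 24 h.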

Assay [7] is described as follows: ATG_TA_CIS: Attagene CIS-FACTORIAL HepG2 Assay for human TA Basal Promoter (AID 2282964). The conditions noted are these: HepG2 Attagene CIS-factorial TA basal promoter reporter; actives raise or lower the signal. Summed up: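 HepG2 cells transiently transfected with multiple reporter units under cis promoter elements, reporting endogenous transcription factor activity; this endpoint tracks the TA basal promoter as background control. Reporter mRNA after 24 h dosing measured by RT-PCR/capillary electrophoresis; bidirectional fits versus DMSO.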

The nature of assay [8]: ATG_TCF_b_cat_CIS: Attagene CIS-FACTORIAL HepG2 Assay for human T-Cell-Factor with beta-catenin (TCF/b-cat) (AID 2282965). The conditions noted are these: HepG2 TCF/beta-catenin cis-reporter transcription, actives raise or lower the signal. An outline of the steps:
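Cells of the HepG2 line carry transiently transfected reporter units whose promoters respond to endogenous factors. Twenty-four hours post-dosing, reporter mRNA induction is measured by fluorescent RT-PCR and capillary electrophoresis, with DMSO as baseline.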

Assay [9] can be described thus: ATG_TAL_CIS: Attagene CIS-FACTORIAL HepG2 Assay for human TAL Basal Promoter (AID 2282966).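 Further: background control endpoint measuring basal TAL promoter reporter mRNA not a specific factor.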 The conditions noted are these: HepG2 Attagene cis-factorial TAL promoter reporter; actives raise or lower the signal. Summed up: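 HepG2 cells transiently transfected with multiplexed cis-promoter reporter units, dosed 24 h. Reporter mRNA quantified by RT-PCR, 6-FAM labelling, HpaI digestion and capillary electrophoresis; TAL basal promoter serves as background control, fitted bidirectionally versus DMSO.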

The nature of assay [10]: ATG_TGFb_CIS: Attagene CIS-FACTORIAL HepG2 Assay for human Transforming Growth Factor (TGF) (AID 2282967). The conditions noted are these: HepG2 Attagene CIS TGFb reporter, mRNA transcription; actives raise or lower the signal. Summed up:
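HepG2 cells transiently transfected with cis-promoter-driven multiple reporter units measure endogenous TF activity; reporter mRNA quantified at 24 h by RT-PCR, FAM labeling, HpaI digestion and capillary electrophoresis. Bidirectional fit vs DMSO.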

The nature of assay [11]: ATG_VDRE_CIS: Attagene CIS-FACTORIAL HepG2 Assay for human Vitamin D Receptor Element (VDRE) (AID 2282968). Conditions: HepG2 VDRE cis-reporter transcription, actives raise or lower the signal. An outline of the steps: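 Cell-based multiplexed reporter format in human liver HepG2 cells, 24 h post-dose. Fluorescence from capillary electrophoresis of reporter cDNA gives the signal, with DMSO as negative control and baseline.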

The target in assay [12] is Nuclear receptor subfamily 1 group I member 3 (Homo sapiens) (UniProt Q14994). In words: ATG_CAR_TRANS: Attagene TRANS-FACTORIAL HepG2 Assay for human Constitutive Androstane Receptor (CAR) (AID 2282969; active means hit-call score of the fitted dose curve at least 0.9, where 1 is the maximum;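 further: activators raise reporter mRNA above DMSO so AC50 marks induction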). The conditions noted are these: HepG2 Attagene TRANS-FACTORIAL CAR reporter. Summed up: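 HepG2 cells transiently transfected with GAL4-UAS reporter units; TRANS format reads activity of exogenous chimeric NR-Gal4 protein. After 24 h dosing, reporter mRNA quantified by RT-PCR, 6-FAM labelling and capillary electrophoresis; gain of signal fitted against DMSO.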

In assay [13] the target is Estrogen receptor (Homo sapiens) (UniProt P03372). In words: ATG_ERa_TRANS: Attagene TRANS-FACTORIAL HepG2 Assay for human Estrogen Receptor alpha (ERa) (AID 2282970; active means hit-call score of the fitted dose curve at least 0.9, where 1 is the maximum). The conditions noted are these: HepG2 Attagene TRANS ERa GAL4 reporter, mRNA. An outline of the steps: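 HepG2 cells transiently transfected with multiplexed GAL4-UAS reporter units read out chimeric NR-Gal4 activity. After 24 h compound exposure, reporter mRNA was quantified by RT-PCR, 6-FAM labeling, HpaI digestion and capillary electrophoresis, relative to DMSO.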

The target of assay [14] is Steroid hormone receptor ERR1 (Homo sapiens) (UniProt P11474). Description: ATG_ERRa_TRANS: Attagene TRANS-FACTORIAL HepG2 Assay for human Estrogen-Related Receptor alpha (ERRa) (AID 2282971; active means hit-call score of the fitted dose curve at least 0.9, where 1 is the maximum). Conditions: HepG2 Attagene TRANS reporter, ERRa transactivation. An outline of the steps:
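HepG2 cells transiently transfected with GAL4-UAS reporter units and chimeric NR-Gal4 constructs; after 24 hour compound incubation, reporter mRNA quantified by RT-PCR, fluorescent labelling and capillary electrophoresis, gain of signal versus DMSO.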

Assay [15] in a line: ATG_GAL4_TRANS: Attagene TRANS-FACTORIAL HepG2 Assay for GAL4 (Internal Marker) (AID 2282976; active means hit-call score of the fitted dose curve at least 0.9, where 1 is the maximum). Conditions: HepG2 Attagene TRANS GAL4 internal marker reporter. Summed up:
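Background-control readout: GAL4-UAS reporter transcript in transiently transfected HepG2 cells after 24 h compound exposure. Measured by RT-PCR, 6-FAM primer extension, HpaI digest and capillary electrophoresis; gain-of-signal fit versus DMSO.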

Assay [16] addresses Glucocorticoid receptor (Homo sapiens) (UniProt P04150). In words: ATG_GR_TRANS: Attagene TRANS-FACTORIAL HepG2 Assay for human Glucocorticoid Receptor (GR) (AID 2282978; active means hit-call score of the fitted dose curve at least 0.9, where 1 is the maximum;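 further: activators score as hits since higher reporter transcript over DMSO is fitted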). Conditions: HepG2 Attagene TRANS GR reporter, mRNA transcription. An outline of the steps: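 Multiplexed TRANS reporter system, HepG2; 24 h exposure; RNA → oligo(dT) RT → reporter-specific PCR → 6-FAM primer extension → HpaI cut → CE fluorescence. Gain-of-signal vs DMSO.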

In assay [17] the target is X-box-binding protein 1 (Homo sapiens) (UniProt P17861). Description: ATG_Xbp1_CIS: Attagene CIS-FACTORIAL HepG2 Assay for human X-box Binding Protein 1 (XBP1) (AID 2282972). Conditions: HepG2 XBP1 cis-element reporter, Attagene multiplex; actives raise or lower the signal. Summed up: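 After a 24-hour chemical exposure of HepG2 cells carrying cis-regulated reporters, reporter mRNA levels are assessed. Quantification uses RT-PCR, 6-FAM labelling and capillary electrophoresis. Gain- or loss-of-signal is fitted against DMSO.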

Assay [18] can be described thus: ATG_M_19_TRANS: Attagene TRANS-FACTORIAL HepG2 Assay for M19 Transcription Factor (Internal Marker) (AID 2282974; active means hit-call score of the fitted dose curve at least 0.9, where 1 is the maximum). The conditions noted are these: HepG2 Attagene TRANS-FACTORIAL M19 internal marker reporter. Summed up: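 After transfection of HepG2 with GAL4-UAS-driven reporter constructs, cells are dosed for 24 h. Total RNA is reverse-transcribed, reporter sequences PCR-amplified and labelled, then HpaI-digested and sized by capillary electrophoresis.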

Assay [19] addresses Estrogen-related receptor gamma (Homo sapiens) (UniProt P62508). In words: ATG_ERRg_TRANS: Attagene TRANS-FACTORIAL HepG2 Assay for human Estrogen-Related Receptor gamma (ERRg) (AID 2282977; active means hit-call score of the fitted dose curve at least 0.9, where 1 is the maximum;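 further: hits increase reporter signal over DMSO so potencies reflect activators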). Conditions: HepG2 Attagene TRANS reporter, ERRg transactivation. Summed up:
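Transient HepG2 transfectants, 24 h compound exposure, GAL4-UAS reporter mRNA by RT-PCR/6-FAM labelling/capillary electrophoresis; positive direction vs DMSO.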

Chain of Signal transducer and activator of transcription 3 (Homo sapiens) (P40763 whole entry, looked up): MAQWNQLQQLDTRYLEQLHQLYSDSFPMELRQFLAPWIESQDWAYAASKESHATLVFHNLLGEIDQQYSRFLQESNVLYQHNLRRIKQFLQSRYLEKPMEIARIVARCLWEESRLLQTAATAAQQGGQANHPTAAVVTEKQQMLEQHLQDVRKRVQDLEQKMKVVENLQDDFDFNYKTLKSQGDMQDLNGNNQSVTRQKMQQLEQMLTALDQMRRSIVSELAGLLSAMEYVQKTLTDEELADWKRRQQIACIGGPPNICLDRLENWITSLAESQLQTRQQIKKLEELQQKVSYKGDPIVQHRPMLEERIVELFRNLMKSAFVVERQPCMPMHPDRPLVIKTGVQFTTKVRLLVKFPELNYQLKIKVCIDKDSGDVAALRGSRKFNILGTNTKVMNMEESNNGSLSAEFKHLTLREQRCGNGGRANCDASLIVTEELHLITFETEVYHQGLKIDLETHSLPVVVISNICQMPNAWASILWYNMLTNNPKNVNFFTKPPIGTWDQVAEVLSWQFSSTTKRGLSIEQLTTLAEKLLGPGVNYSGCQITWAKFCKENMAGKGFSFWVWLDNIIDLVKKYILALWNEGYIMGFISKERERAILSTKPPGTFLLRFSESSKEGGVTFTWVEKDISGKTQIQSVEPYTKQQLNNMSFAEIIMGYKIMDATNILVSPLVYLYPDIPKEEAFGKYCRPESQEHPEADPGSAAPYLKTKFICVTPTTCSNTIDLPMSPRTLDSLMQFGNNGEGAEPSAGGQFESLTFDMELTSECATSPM
Chain of X-box-binding protein 1 (Homo sapiens) (P17861 whole entry, looked up): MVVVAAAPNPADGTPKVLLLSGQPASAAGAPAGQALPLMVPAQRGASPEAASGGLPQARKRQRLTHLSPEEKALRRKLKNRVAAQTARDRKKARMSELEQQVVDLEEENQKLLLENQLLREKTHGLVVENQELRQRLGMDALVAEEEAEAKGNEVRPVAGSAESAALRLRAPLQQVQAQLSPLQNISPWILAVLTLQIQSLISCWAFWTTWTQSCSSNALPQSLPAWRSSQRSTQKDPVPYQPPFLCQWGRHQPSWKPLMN
Chain of Transcription factor Sp1 (Homo sapiens) (P08047 whole entry, looked up): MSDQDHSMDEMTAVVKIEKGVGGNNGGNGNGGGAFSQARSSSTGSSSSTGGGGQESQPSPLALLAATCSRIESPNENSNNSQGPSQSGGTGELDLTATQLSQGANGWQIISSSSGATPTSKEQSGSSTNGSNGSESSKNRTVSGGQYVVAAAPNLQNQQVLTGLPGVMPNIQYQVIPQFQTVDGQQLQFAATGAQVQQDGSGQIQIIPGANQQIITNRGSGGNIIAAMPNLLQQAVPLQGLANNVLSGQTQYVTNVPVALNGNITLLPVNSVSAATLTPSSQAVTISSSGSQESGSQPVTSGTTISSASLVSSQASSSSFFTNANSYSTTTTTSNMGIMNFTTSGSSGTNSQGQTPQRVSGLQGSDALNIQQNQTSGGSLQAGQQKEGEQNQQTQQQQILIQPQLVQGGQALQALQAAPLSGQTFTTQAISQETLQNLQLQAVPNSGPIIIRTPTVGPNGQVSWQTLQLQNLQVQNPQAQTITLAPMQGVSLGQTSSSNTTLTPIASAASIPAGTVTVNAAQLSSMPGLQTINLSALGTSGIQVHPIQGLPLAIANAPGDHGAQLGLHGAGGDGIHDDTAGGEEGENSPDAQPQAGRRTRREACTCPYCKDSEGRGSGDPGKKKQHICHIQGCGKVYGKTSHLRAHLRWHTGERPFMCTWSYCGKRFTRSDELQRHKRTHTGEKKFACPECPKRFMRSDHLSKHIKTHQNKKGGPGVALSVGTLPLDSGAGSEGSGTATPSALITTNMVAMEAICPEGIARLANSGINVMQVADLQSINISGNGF
Chain of Estrogen receptor (Homo sapiens) (P03372 whole entry, looked up, the tested form may be a part): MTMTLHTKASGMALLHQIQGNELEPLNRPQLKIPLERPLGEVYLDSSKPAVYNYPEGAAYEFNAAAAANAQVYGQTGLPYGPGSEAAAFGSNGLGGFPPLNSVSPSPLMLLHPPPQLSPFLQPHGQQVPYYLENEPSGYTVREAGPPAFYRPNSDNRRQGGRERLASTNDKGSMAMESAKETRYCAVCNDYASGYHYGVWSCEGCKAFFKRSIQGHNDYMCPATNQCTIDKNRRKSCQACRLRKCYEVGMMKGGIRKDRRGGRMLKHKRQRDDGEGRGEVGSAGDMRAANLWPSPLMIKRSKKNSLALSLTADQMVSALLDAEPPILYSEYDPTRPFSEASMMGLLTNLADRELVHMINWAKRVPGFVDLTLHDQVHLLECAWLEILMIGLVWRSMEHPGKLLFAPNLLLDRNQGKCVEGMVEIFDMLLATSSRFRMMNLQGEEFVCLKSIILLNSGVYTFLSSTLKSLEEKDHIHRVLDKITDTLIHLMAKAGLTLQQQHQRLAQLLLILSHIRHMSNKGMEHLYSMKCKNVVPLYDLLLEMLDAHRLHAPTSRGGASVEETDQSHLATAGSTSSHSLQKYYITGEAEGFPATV
Chain of Glucocorticoid receptor (Homo sapiens) (P04150 whole entry, looked up): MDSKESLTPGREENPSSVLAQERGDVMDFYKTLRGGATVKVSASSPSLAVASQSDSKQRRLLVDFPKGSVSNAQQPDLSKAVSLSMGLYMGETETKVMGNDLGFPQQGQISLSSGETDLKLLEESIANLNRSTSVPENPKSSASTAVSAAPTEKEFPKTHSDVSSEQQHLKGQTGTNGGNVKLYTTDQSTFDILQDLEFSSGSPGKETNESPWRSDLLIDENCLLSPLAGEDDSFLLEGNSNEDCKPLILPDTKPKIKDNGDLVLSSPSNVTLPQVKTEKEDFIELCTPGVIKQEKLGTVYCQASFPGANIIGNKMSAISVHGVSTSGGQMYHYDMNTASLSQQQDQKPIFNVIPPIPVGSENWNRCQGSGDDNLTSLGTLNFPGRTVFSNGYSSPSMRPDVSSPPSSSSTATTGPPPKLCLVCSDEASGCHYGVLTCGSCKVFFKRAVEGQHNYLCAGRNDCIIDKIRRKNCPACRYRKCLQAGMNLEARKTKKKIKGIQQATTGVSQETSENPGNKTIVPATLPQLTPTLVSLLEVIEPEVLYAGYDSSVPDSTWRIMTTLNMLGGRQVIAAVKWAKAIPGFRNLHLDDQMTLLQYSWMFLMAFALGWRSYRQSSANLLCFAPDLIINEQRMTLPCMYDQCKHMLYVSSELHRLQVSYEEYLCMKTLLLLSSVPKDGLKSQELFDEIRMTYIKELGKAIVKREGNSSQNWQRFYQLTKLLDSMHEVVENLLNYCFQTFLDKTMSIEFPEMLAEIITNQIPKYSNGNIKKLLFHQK
Chain of Estrogen-related receptor gamma (Homo sapiens) (P62508 whole entry, looked up, the tested form may be a part): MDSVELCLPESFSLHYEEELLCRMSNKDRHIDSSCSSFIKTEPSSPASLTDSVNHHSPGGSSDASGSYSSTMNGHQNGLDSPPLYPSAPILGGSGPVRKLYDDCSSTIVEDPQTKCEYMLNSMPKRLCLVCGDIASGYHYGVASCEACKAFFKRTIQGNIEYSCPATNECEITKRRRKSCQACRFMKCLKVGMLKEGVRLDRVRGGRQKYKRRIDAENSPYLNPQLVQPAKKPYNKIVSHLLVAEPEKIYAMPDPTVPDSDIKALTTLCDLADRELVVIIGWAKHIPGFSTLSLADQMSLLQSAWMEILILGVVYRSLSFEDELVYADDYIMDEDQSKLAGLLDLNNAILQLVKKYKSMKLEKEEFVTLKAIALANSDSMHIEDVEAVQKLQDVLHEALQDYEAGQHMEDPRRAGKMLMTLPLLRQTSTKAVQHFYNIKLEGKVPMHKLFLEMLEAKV
Chain of Steroid hormone receptor ERR1 (Homo sapiens) (P11474 whole entry, looked up, the tested form may be a part): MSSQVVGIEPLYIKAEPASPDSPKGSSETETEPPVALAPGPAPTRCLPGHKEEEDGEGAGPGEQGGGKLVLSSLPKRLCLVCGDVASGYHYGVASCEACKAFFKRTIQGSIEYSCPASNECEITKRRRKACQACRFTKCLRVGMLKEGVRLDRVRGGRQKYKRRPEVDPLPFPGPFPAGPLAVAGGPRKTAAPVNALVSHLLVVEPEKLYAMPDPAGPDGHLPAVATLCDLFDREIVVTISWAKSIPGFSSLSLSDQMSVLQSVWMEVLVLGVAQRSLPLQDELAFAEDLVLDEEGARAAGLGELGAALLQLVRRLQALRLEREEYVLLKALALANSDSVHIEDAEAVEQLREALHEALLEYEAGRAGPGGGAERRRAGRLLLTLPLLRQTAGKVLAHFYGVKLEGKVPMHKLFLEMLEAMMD
Chain of Nuclear receptor subfamily 1 group I member 3 (Homo sapiens) (Q14994 whole entry, looked up, the tested form may be a part): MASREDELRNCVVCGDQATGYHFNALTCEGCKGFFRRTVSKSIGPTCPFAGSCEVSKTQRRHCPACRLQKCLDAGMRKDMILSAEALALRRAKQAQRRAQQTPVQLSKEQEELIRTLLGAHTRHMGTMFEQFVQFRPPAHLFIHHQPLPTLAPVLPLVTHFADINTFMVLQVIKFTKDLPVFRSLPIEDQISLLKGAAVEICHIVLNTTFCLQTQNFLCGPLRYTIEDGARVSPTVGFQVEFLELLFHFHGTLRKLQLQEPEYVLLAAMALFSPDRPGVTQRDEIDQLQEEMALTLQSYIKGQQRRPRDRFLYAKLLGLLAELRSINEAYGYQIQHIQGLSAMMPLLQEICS

Regarding `O=C1CCCCC1`, the compound was classed as inactive in assay [1], in assay [2], in [3], in assay [4], in [5] and in assay [6]. The call in [7], in assay [8], in assay [9], in assay [10], in [11] and in assay [12] was inactive. In addition, the compound was classed as inactive in assay [13], in assay [14], in assay [15] and in [16].
As for `CCCCCCCC(=O)OC`, the call in assay [1], in [2], in [3], in assay [4], in [5] and in assay [6] was inactive. The compound was called inactive in assay [7], in [8], in [9], in assay [10], in assay [11] and in assay [13]. In addition, the call in assay [17] and in assay [18] was inactive.
With `CO[C@@H]1COCC[C@@H]1N[C@@H]1CC[C@@](C(=O)N2CCc3ncc(C(F)(F)F)cc3C2)(C(C)C)C1`, the outcome in assay [1], in assay [2], in assay [3], in assay [4], in assay [6] and in [7] was inactive. Further, the compound was called inactive in assay [8], in [9], in assay [10], in assay [11], in [17] and in assay [18]. For the same compound, the compound was called inactive in assay [15]. Besides, the AC50 (as a rule, the concentration giving half of the maximal activity seen) in [5] is 77.7 µM (active).
For the compound `O=[Si]=O`, the call in [1], in assay [2], in assay [3], in assay [4], in assay [5] and in assay [6] was inactive. Further, the outcome in assay [7], in [8], in assay [9], in assay [10], in [11] and in [13] was inactive. Also, the result in [17], in [18], in assay [15] and in assay [19] was inactive.
